± gives the standard deviation of the averaged measurements. In all, about 33,000 sequences were measured (“E-score (rank enrichment, -0.5 to 0.5)”: median about -0.0075, highest 2% from about 0.23 on). The full list was thinned out, with the highest values kept by preference.
These sequences were tested on WT Max(13-93) synthetic (M65Nle) (assay: PBM 8-mer E-score (E-score (rank enrichment, -0.5 to 0.5)); higher = stronger preferential binding).
Method: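 Protein binding microarray (universal PBM chip covering all 10-mers in fixed probe flanks) with chemically synthesized human Max(13-93) bHLH-LZ analogs (not full-length Max) bearing noncanonical residues (hArg, Tha, Aib, Nle at 65) and aromatic Cys staples. Read-out per 8-mer (and its reverse complement): E-score (rank-based enrichment, -0.5 to 0.5) and Z-score of median probe intensity.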

Sequence	PBM 8-mer E-score
AGCTAACT	-0.0391 ± 0.11
GAGATGCC	0.078 ± 0.063
AAGCGGGT	-0.0582 ± 0.061
CGTAACAA	0.136 ± 0.087
CACGACCC	-0.0381 ± 0.027
GACGTCGC	-0.091 ± 0.13
TTATTAAA	0.131 ± 0.26
AAGTATAC	0.246 ± 0.014
AAAAACAC	0.251 ± 0.05
CTTACAAC	-0.0407 ± 0.16
ACTCTTAC	0.0838 ± 0.051
GGTGTAGA	0.0276 ± 0.032
AGGCCCTC	0.00332 ± 0.043
ACAATCTG	0.065 ± 0.027
CGACTTAG	-0.0474 ± 0.049
CATTTATA	0.192 ± 0.047
CAGGATAC	-0.144 ± 0.019
TAAACATA	0.299 ± 0.0097
ACATATGT	0.265 ± 0.11
AAAACCTT	0.0888 ± 0.07
AATACAAC	0.233 ± 0.077
AAGAACGA	0.129 ± 0.018
ATTAATTA	0.235 ± 0.13
ACGTGGAG	0.338 ± 0.049
AACACCGG	-0.157 ± 0.029

Sequence	PBM 8-mer E-score
AGTTGTGG	0.00744 ± 0.15
ATATTAAC	0.218 ± 0.013
AAAATCAG	0.104 ± 0.15
AAGTATAT	0.0964 ± 0.13
AAACATAA	0.244 ± 0.059
CGAATCTA	-0.0418 ± 0.067
CATCATTC	-0.011 ± 0.044
ACTACAAC	0.253 ± 0.024
CCCGTGAG	-0.0893 ± 0.044
ATAGGCTA	0.00221 ± 0.094
GAAGGTAC	-0.096 ± 0.22
ATATGTGA	0.278 ± 0.14
GTGTGCCA	-0.0682 ± 0.094
GCCCCGTA	-0.0782 ± 0.17
AATAAAAC	0.296 ± 0.056
CTGACACA	-0.0349 ± 0.034
AGTTATAA	0.132 ± 0.08
ATTTATAA	0.241 ± 0.035
ACATGATA	0.269 ± 0.038
AACACATC	-0.0183 ± 0.028
TATCATAA	0.239 ± 0.1
AAGATATA	0.253 ± 0.046
CATCTTCG	-0.0197 ± 0.078
CTTAATGC	0.162 ± 0.095
AATGCGAA	0.03 ± 0.03

Sequence	PBM 8-mer E-score
GATGTGAA	0.15 ± 0.0086
AATGGTCT	-0.085 ± 0.06
GGATGGAC	0.106 ± 0.062
AATATGTA	0.138 ± 0.069
AGATGTGA	0.16 ± 0.038
CGTTAGGC	0.0594 ± 0.11
CACGTGCG	0.48552 ± 0.00018
ATAGCTAA	-0.104 ± 0.047
GACGTGGA	-0.0291 ± 0.023
ACCCCCCG	-0.2 ± 0.1
AACCGTTC	-0.064 ± 0.11
CCGACGCC	-0.139 ± 0.013
ATTTCTAG	0.0411 ± 0.07
TGTCTAAA	0.127 ± 0.015
TCATGCAA	0.174 ± 0.02
TAGGCACA	0.0603 ± 0.0065
GATCAAGA	-0.00477 ± 0.11
AATTTATA	0.301 ± 0.057
AGCTGGAT	-0.164 ± 0.054
CCGACCAG	-0.175 ± 0.0087
CTGTAAAA	0.0812 ± 0.032
CGCATGTA	0.0311 ± 0.051
ATCACGTG	0.481 ± 0.006
CCGTGCGC	0.0359 ± 0.14
ATAGGTAA	0.0523 ± 0.015

Sequence	PBM 8-mer E-score
TCGTGAAA	-0.119 ± 0.14
TCTCGGAA	-0.232 ± 0.095
ACACATGA	0.186 ± 0.036
CTATGTGC	0.0889 ± 0.047
ATATATCC	0.237 ± 0.064
CGTATCTA	-0.0295 ± 0.068
CCAACTCG	-0.00075 ± 0.037
GTATTTTA	0.0179 ± 0.13
ACCCTATC	-0.0509 ± 0.049
AGTCACAG	-0.117 ± 0.061
CCTAAGCC	-0.125 ± 0.096
CGCGACAC	0.045 ± 0.063
AAGTGCCT	-0.106 ± 0.055
GACGTAAA	0.0324 ± 0.088
AATATTAC	0.228 ± 0.029
GGAAGCAC	0.0303 ± 0.0034
CCAGCCGA	-0.272 ± 0.029
CACCCGAG	-0.19 ± 0.056
CCGTGCAA	-0.0752 ± 0.025
GCCCTGAC	0.0594 ± 0.023
GAGTGGGA	-0.0159 ± 0.0035
ACATGGTA	0.277 ± 0.008
GGCCTTTA	0.0556 ± 0.0086
GATGCACA	-0.00554 ± 0.026
CGAGCGAG	0.0998 ± 0.018

Sequence	PBM 8-mer E-score
ACCGCGTG	0.365 ± 0.056
ATGTTTAC	0.243 ± 0.0084
GAGCTTGA	-0.165 ± 0.014
AATGCGTA	0.0374 ± 0.047
TCGGCACA	-0.0668 ± 0.093
AGGCGCTG	-0.0811 ± 0.026
AAGACAAT	0.228 ± 0.075
AAGGACAA	-0.103 ± 0.0038
GCAAGCAA	-0.0138 ± 0.026
CACTTCTC	0.0461 ± 0.0024
AAATGTAG	0.144 ± 0.015
ACGTCGAC	0.0127 ± 0.076
AACGGTAT	0.0275 ± 0.051
AAAGCATG	0.303 ± 0.017
TCCGGTCA	-0.19 ± 0.054
CACGCTCA	0.0695 ± 0.057
AGATGTGG	0.0747 ± 0.083
CAGTATTC	0.0983 ± 0.017
CACCATTA	-0.0432 ± 0.14
CTTTGAAA	0.0996 ± 0.023
AGGATATC	0.084 ± 0.03
GAATACGC	0.0909 ± 0.01
CTAGCTCC	-0.117 ± 0.094
GACCGATA	-0.0238 ± 0.067
CCGTGGCA	-0.0466 ± 0.052

Sequence	PBM 8-mer E-score
ACGTGACT	0.282 ± 0.0038
ACCCTGTC	-0.0879 ± 0.17
GGCTATAA	-0.0145 ± 0.049
CACTTAGG	-0.0583 ± 0.16
CAATATTA	0.157 ± 0.12
ATAAAATA	0.244 ± 0.0078
AACAGCCA	0.0334 ± 0.032
ATATCATA	0.184 ± 0.031
ATAAAATC	0.109 ± 0.055
GAATAACA	0.242 ± 0.094
CGTAAGCC	0.0338 ± 0.0056
ATATGTAC	0.0738 ± 0.0056
GGCGTGCA	0.0504 ± 0.037
CCGCACTC	-0.0409 ± 0.033
GGTTTCAA	0.077 ± 0.0057
GCGGCAAC	-0.106 ± 0.026
GCGTGGAC	0.122 ± 0.16
ACATGGGG	0.273 ± 0.033
AATAGGCA	0.118 ± 0.0074
CTATATTA	0.221 ± 0.015
CAATATGA	0.183 ± 0.027
AGTATAAA	0.109 ± 0.12
ACGTGGAA	0.271 ± 0.053
ACGGGCTG	-0.16 ± 0.005
ATGTGAAA	0.271 ± 0.12

Sequence	PBM 8-mer E-score
CAGGAATC	-0.216 ± 0.02
CCTATACG	0.0369 ± 0.014
TAAGAACA	0.243 ± 0.099
AAAATGAA	0.138 ± 0.00081
CTGCGCAC	0.0305 ± 0.029
TATGATAA	0.201 ± 0.065
ACGTTTTG	0.101 ± 0.09
GCGTGTAA	0.18 ± 0.091
AGATGTAT	0.158 ± 0.0099
GTGTTAAC	0.0845 ± 0.082
ATGTGTGA	0.18 ± 0.12
CCAATTCA	0.237 ± 0.0091
GCTAAACC	-0.212 ± 0.15
CACATAAC	0.108 ± 0.067
AATACCAA	0.0858 ± 0.08
CCGACCCG	-0.101 ± 0.18
CCACGTGA	0.4829 ± 0.002
ACAATTCA	0.0972 ± 0.033
ATCATATC	0.134 ± 0.044
ACAGCGTA	-0.0609 ± 0.029
GAAACATA	0.27 ± 0.089
GCAGAAAC	0.0456 ± 0.087
AGTGCCCC	-0.0153 ± 0.009
